Measured values from the supplement of paper PMC10849652.
About 7,900 targets were measured; listed, in parts, are those with a hit and a random draw of the rest. About 0.6% of all pairs of compound and target were hits. A number with no mark means an inactive call.

How the values were obtained:
Assay in all cases: log2 fold change, soluble protein after heating vs DMSO (PISA); higher = thermal stabilisation; K562 cells, 10 uM, 30 min; active = over 0.2 and 3.5 SD of the protein, either way, in both replicates (recomputed)
erlotinib = compound: C#Cc1cccc(Nc2ncnc3cc(OCCOC)c(OCCOC)cc23)c1 [erlotinib]
In short: (§1)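 For each measurement, 10 μM compound was applied for 30 min to K562 cells at 2×10^6 cells/mL. Aliquots were heated for 3 min across 48°C-58°C, pooled, and extracted in PBS with 0.5% NP-40 at 4°C; the supernatant after 21,000xg for 90 min was soluble protein. This was quantified by TMTpro 16plex LC-MS/MS with channel sums equalised, and thermal stability was reported relative to control samples from duplicates, on a log2 fold-change scale.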

[1] = compound: C/C(=N\NC(=O)C1=CC(=CC=C1)S(=O)(=O)N2CCOCC2)/C3=C(C=CC(=C3)Cl)O
In short: as §1

[2] = compound: C1=CC(=C(C=C1Cl)C2=NC3=NC=CN=C3C(=N2)NC4=CC=NC=C4)F
In short: as §1

[3] = compound: C1=CC(=CC=C1C2=NC3=C(N2)C=C(C=C3)C(=O)N)OC4=CC=C(C=C4)Cl
In short: as §1

[4] = compound: C1=CC2=C(C=CC(=C2)/C=C\3/C(=O)NC(=NCC4=CC=CS4)S3)N=C1
In short: as §1

[5] = compound: C1=CC2=NC=CN=C2C=C1/C=C/3\C(=O)NC(=O)S3
In short: as §1

[6] = compound: C1=CC=C(C=C1)C2=NC(=C(N2)C3=CC=NC=C3)C4=CC(=C(C=C4)Cl)O
In short: as §1

[7] = compound: C1=CC=C2C(=C1)C3=NNC4=CC=CC(=C43)C2=O
In short: as §1

[8] = compound: C1CCN(C1)C(=O)NC2=CC=CC(=C2)NC3=NC=C(C(=N3)NCCC4=CN=CN4)Br
In short: as §1

[9] = compound: C1CN(CCC1(CC2=CC=C(C=C2)Cl)N)C3=NC=NC4=C3C=CN4
In short: as §1

IRAK-1-4 Inhibitor I = compound: C1COCCN1CCN2C3=CC=CC=C3N=C2NC(=O)C4=CC(=CC=C4)[N+](=O)[O-] [IRAK-1-4 Inhibitor I]
In short: as §1

ibrutinib = compound: C=CC(=O)N1CCC[C@@H](n2nc(-c3ccc(Oc4ccccc4)cc3)c3c(N)ncnc32)C1 [ibrutinib]
In short: as §1

[10] = compound: CC(=O)c1cnc2ccc(-c3cc(Cl)c(O)c(Cl)c3)nc2c1N[C@H]1CC[C@H](CN(C)C)CC1
In short: as §1

ralimetinib = compound: CC(C)(C)Cn1c(N)nc2ccc(-c3[nH]c(C(C)(C)C)nc3-c3ccc(F)cc3)nc21 [ralimetinib]
In short: as §1

[11] = compound: CC(C)(O)CC(=O)NCCn1ccc2ncnc(Nc3ccc(Oc4cccc(C(F)(F)F)c4)c(Cl)c3)c21
In short: as §1

[12] = compound: CC(C)C1=C2N=C(C=C(N2N=C1)NCC3=CC=CC=C3)NCCCCCCN
In short: as §1

[13] = compound: CC(C)C[C@@H](C=O)NC(=O)[C@H](CC(C)C)NC(=O)[C@H](CC(C)C)NC(=O)OCc1ccccc1
In short: as §1

pinometostat = compound: CC(C)N(C[C@H]1O[C@@H](n2cnc3c(N)ncnc32)[C@H](O)[C@@H]1O)[C@H]1C[C@@H](CCc2nc3cc(C(C)(C)C)ccc3[nH]2)C1 [pinometostat]
In short: as §1

[14] = compound: CC1=C(C(CC(=O)N1)C2=CC=C(C=C2)C(F)(F)F)C(=O)NC3=C(C=C4C(=C3)C=NN4)F
In short: as §1

[15] = compound: CC1=C(C2=C(C=C1)C(=O)C3=CC=CC=C3N2CCCN)C
In short: as §1

Chain of UniProt Q9NXE4 (Q9NXE4 whole entry, looked up): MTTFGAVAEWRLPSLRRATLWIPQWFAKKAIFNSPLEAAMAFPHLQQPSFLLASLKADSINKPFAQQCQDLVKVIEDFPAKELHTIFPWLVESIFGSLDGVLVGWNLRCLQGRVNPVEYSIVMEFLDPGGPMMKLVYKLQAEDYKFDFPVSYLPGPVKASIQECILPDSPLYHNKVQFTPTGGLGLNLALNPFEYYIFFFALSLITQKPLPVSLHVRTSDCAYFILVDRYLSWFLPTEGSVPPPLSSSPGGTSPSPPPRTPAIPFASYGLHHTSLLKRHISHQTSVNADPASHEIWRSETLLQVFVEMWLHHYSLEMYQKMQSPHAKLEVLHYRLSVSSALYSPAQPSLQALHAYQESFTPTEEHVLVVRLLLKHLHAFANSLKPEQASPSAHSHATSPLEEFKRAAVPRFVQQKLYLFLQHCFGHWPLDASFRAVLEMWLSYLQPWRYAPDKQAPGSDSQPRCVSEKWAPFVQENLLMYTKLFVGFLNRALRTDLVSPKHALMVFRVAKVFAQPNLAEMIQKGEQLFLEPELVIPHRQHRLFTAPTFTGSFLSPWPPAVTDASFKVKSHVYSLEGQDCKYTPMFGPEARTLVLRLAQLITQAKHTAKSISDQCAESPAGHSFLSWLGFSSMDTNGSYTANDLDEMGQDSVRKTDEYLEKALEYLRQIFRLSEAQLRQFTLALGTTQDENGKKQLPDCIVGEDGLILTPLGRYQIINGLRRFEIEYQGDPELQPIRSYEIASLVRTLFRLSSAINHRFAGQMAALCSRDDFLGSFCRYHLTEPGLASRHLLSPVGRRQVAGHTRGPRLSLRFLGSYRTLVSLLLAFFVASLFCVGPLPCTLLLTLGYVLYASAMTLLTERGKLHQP
Chain of UniProt P36956 (P36956 whole entry, looked up): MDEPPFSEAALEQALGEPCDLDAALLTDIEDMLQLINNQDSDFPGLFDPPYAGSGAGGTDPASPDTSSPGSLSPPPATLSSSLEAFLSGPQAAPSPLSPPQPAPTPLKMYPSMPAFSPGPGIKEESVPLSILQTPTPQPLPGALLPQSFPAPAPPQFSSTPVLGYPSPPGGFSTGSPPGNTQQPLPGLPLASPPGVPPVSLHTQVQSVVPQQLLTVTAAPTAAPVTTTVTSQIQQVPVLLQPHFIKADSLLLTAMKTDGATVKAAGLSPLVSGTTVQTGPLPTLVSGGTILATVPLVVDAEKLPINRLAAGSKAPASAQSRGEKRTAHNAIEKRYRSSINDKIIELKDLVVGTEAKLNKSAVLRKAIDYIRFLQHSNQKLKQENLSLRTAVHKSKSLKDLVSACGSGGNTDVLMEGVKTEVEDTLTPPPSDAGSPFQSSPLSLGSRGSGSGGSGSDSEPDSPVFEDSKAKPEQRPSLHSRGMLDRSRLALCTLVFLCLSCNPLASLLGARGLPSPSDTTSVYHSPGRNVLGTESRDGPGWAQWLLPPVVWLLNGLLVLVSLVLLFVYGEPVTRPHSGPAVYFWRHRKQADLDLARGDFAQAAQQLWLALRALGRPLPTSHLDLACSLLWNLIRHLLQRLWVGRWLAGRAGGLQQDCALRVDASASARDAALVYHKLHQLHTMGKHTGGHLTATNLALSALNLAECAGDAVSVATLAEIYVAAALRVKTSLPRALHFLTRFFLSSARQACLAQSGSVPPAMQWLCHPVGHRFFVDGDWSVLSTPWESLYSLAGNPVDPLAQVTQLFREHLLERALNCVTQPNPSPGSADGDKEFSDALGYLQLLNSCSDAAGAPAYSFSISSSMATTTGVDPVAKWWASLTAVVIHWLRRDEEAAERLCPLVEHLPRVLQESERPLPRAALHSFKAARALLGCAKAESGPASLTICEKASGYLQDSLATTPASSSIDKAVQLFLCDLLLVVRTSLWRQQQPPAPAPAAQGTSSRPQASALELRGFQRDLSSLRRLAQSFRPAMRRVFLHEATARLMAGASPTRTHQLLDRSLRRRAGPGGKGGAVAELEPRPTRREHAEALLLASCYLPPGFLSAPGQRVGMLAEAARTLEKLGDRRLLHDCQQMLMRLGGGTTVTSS
Chain of UniProt P35711 (P35711 whole entry, looked up): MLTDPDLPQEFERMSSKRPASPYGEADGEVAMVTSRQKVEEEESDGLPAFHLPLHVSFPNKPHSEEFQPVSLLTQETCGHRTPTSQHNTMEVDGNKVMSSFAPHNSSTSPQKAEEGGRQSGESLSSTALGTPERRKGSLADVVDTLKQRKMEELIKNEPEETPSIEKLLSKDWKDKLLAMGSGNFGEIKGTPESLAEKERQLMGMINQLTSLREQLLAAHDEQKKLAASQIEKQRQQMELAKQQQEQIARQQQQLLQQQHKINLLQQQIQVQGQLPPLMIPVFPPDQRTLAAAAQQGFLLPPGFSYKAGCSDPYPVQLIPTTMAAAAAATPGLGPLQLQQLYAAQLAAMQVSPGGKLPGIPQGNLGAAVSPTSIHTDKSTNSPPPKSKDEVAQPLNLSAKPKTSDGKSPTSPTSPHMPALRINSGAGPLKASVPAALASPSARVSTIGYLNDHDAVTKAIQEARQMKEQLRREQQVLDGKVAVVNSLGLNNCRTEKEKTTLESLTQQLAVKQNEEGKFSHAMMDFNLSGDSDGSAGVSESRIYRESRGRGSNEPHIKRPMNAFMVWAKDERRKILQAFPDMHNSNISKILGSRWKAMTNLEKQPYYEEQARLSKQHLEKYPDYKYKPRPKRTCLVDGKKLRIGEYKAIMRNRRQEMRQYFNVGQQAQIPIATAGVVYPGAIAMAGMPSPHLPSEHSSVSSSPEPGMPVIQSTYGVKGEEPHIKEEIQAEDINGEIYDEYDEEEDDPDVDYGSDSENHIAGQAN
Chain of UniProt O76062 (O76062 whole entry, looked up): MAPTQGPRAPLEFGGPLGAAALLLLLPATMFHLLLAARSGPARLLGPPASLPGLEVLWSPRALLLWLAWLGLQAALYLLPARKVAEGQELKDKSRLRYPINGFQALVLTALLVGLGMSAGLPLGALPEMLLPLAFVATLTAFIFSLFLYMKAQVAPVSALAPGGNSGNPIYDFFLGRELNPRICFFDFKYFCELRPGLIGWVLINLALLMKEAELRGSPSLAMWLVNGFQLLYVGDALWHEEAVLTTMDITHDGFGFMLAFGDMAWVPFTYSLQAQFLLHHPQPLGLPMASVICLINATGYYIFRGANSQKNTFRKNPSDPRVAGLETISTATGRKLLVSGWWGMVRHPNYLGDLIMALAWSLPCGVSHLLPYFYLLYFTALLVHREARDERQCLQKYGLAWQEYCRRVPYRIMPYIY
Chain of UniProt P78383 (P78383 whole entry, looked up): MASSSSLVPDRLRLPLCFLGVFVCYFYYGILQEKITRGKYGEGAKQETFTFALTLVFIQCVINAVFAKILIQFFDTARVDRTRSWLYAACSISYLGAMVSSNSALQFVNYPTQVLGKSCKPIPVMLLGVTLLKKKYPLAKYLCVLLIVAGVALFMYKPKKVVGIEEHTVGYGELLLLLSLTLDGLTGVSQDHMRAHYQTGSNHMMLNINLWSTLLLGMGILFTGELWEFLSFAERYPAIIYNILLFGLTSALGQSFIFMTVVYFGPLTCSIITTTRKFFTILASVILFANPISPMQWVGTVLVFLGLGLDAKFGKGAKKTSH
Chain of UniProt Q9Y6J9 (Q9Y6J9 whole entry, looked up): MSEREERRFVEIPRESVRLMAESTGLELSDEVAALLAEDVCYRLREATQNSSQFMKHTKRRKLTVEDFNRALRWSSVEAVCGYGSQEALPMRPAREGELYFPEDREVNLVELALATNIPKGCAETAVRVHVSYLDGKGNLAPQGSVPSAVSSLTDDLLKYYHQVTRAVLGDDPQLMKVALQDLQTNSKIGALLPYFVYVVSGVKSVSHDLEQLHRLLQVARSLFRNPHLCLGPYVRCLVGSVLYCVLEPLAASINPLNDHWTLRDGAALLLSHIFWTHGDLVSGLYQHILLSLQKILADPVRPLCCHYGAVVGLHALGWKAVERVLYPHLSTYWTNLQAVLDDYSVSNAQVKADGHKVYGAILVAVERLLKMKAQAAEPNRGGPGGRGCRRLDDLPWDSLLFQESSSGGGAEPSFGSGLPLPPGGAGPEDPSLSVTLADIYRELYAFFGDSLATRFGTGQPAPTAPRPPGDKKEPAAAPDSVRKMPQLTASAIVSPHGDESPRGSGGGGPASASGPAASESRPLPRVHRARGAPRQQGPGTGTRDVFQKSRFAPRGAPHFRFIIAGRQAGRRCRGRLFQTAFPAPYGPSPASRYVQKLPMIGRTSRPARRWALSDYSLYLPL
Chain of UniProt Q9BYX2 (Q9BYX2 whole entry, looked up): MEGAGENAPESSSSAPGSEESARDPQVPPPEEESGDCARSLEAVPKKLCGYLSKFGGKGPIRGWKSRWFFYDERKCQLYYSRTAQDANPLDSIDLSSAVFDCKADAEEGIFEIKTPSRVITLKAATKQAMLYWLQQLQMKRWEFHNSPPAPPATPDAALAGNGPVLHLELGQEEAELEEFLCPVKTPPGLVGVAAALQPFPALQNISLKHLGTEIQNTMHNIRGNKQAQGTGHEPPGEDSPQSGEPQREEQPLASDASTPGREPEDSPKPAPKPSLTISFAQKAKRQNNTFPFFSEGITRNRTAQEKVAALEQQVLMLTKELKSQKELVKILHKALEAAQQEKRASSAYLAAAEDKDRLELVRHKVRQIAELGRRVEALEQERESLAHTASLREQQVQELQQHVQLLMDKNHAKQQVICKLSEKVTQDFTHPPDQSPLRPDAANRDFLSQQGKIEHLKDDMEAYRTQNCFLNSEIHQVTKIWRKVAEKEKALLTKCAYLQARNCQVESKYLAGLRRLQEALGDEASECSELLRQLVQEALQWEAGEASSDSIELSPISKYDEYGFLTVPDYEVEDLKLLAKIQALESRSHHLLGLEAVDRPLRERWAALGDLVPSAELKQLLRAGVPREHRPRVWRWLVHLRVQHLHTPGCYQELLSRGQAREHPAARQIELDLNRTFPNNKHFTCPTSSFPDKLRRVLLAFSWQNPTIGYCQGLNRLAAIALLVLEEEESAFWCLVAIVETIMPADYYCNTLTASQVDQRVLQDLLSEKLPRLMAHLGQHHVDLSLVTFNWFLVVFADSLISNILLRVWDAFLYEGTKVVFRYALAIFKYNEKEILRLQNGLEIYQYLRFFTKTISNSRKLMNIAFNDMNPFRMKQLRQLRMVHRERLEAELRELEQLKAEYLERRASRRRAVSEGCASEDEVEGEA

Target	log2 fold change (erlotinib)	log2 fold change [1]	log2 fold change [2]	log2 fold change [3]	log2 fold change [4]	log2 fold change [5]	log2 fold change [6]	log2 fold change [7]	log2 fold change [8]	log2 fold change [9]	log2 fold change (IRAK-1-4 Inhibitor I)	log2 fold change (ibrutinib)	log2 fold change [10]	log2 fold change (ralimetinib)	log2 fold change [11]	log2 fold change [12]	log2 fold change [13]	log2 fold change (pinometostat)	log2 fold change [14]	log2 fold change [15]
TIMM44 (UniProt O43615)	-0.012	0.026	0.054	-0.007	0.024	0.041	0.042	0.012	0.028	-0.029	0.066	-0.061	-0.065	-0.039	-0.171	-0.399 (active)	0.006	-0.004	0.028	0.022
SRC isoform 2 (UniProt P12931)	-0.014	-0.034	-0.006	0.153	0.088	0.022	0.036	-0.049	-0.073	-0.025	-0.018		-0.251	-0.136	-0.22	0.159	0.05	0.087	0.067	0.02
SMPD4 isoform 2 (UniProt Q9NXE4)		-0.001			0.134	-0.027		-0.003	-0.011	0.05	0.016	-0.156	0.196					0		0.115
SSBP4 (UniProt Q9BWG4)	0.08	0.076		0.043	-0.054	-0.056	-0.052	-0.099	0.022	-0.024	0.013	0.001	-0.081	-0.131		0.058	0.011	0.09	0.013	0.015
SLC9A6 isoform 3 (UniProt Q92581)	0.006	0.013		-0.103	-0.022	0.18		-0.068	0.021	0.006		-0.012	0.004			0.051				0.075
TCOF1 isoform 3 (UniProt Q13428)	0.062		-0.193	-0.172			-0.056		0.101	0.012				0.522	-0.095	-0.01	0.176			-0.642
THAP9 (UniProt Q9H5L6)		-0.733 (active)			0.163	-0.211	0.123	-0.057			0.07	0.002	-0.105	0.178			-0.025	-0.035	0.027	
TAF6L (UniProt Q9Y6J9)	0.042	0.08		-0.132	0.009		-0.051	0.088	-0.069	-0.197			0.054	-0.092		0.023	0.122		0.118	-0.03
SNX15 (UniProt Q9NRS6)		0.062			-0.088	-0.006	0	-0.065	-0.166	-0.072	-0.031	-0.112	-0.111	-0.051			0.021	-0.069	-0.099	-0.016
TBC1D2 (UniProt Q9BYX2)		0	-0.042		0.063			-0.006					-0.208		0.007					
SRXN1 (UniProt Q9BYN0)		0.335	0.097		0.036	0.031	0.004	-0.017	-0.021	0.048	-0.291	-0.013	0.12	-0.134	-0.201		-0.024	0.187	0.045	-0.026
SLC8B1 (UniProt Q6J4K2)	0.111	0.089		0.003	-0.039	0.095	0.016	0.032			0.096	-0.091	0.112	-0.093		-0.378	0.048	0.019		
TCOF1 isoform 6 (UniProt Q13428)	-0.234			0.074		-0.045	0.186		0.002	0.02	0.041	0.12		0.225		0.092	-0.127	-0.121	0	-0.155
SNX2 isoform 2 (UniProt O60749)		-0.244	0.091		0.402	-0.186		-0.033			0.091	0.151	-0.039		-0.377			-0.094		
SOX5 (UniProt P35711)	0.009	0.006		0.125	0.047	0.018	-0.049	0.012	-0.069	0.095	0.067	0.115	-0.028	0.037		-0.086	0.368	-0.088	-0.051	-0.081
SREBF1 isoform 4 (UniProt P36956)	0.034		0.045	0.001		0.068					0.008	0.025			-0.404	-0.077		-0.088		
TK1 (UniProt K7ERV3)		0.063	-0.011		0.028	-0.006	-0.069	0.037	-0.015	0.061		-0.033	-0.071	-0.025	-0.122		0.078		0.004	-0.037
TM7SF2 (UniProt O76062)	-0.012			-0.05			-0.151							-0.106		-0.124	-0.01		-0.134	
SLC35B1 isoform 2 (UniProt P78383)	-0.024		-0.008	0.127		0.018	0.085		-0.021	0.271	-0.067	0.09		-0.184	-0.217	-0.04	0.038	0.065	-0.086	0.011
